The record followed here is ChEMBL document CHEMBL3988442, “University of Dundee, Small-Polar-MMV Screening Library” (2021).

The campaign covered roughly 38,000 compounds. About 1,200 (3.2%) showed an effect of 50% or more. The median lay at about -58%. Many of the other results were omitted from the sample, so strong results are more common in it than they were.

The experiment relates to Plasmodium falciparum. In words: Calibr Malaria Delayed Death Assay SOP. The experiment is classed as functional, organism-based. Details: scale not given: in the data most compounds retested in dose-response had high values. Conditions: concentration 4.99e-06 (unit not given; other assays of the set use mol/L).
Regarding `Cc1nc2c(c(NC(C)c3nnn[nH]3)n1)Cc1ccccc1OC2` (stereo not given), the “Percent Effect” value is reported as -22.04%. The figure for `Cc1csc(CNC(=O)N2CCN(Cc3ccco3)CC2)n1` is -96.64%; for `COc1c(CNC2CCc3cc(F)ccc32)c(C(C)C)nn1C` (stereo not given) it is 57.77%; for `Cc1ccc2nc(CN3CCCCC3CCn3cccn3)cn2c1` (stereo not given) it is -67.34%. The figure for `O=C(O)C(F)(F)F.O=C(O)C(F)(F)F.c1cncc(C2COC3(CCN(Cc4ccsc4)CC3)C2)c1` (stereo not given) is 12.38%; for `CN(Cc1ccco1)[C@@H]1CN(Cc2cnn(C)c2)[C@@H]2CCCO[C@H]12.O=C(O)C(F)(F)F.O=C(O)C(F)(F)F` it is 23.66%. As to `CC(C)Oc1ncnc2c1CCN(Cc1ccco1)CC2.O=C(O)C(F)(F)F`, the “Percent Effect” value amounted to 60.03%.

Turning to `O=C1CC2(CCSC2)C(=O)N1Cc1coc(-c2ccccc2)n1` (stereo not given), the “Percent Effect” value is listed as -69.36%.

Take `Cc1cnn(CCCNC(=O)NCCS(=O)(=O)Nc2ccccc2)c1`: the “Percent Effect” value turned out to be -111.9%.

For `COc1nccnc1-c1cc(NC2CCCC2)nc2[nH]ccc12`, the “Percent Effect” value is 19.53%.

In the case of `Cn1ccnc1SCCNC1CCN(c2ncccn2)CC1`, the “Percent Effect” value was -15.99%.

With `COc1cccc(Cl)c1-c1cc(CN)ccc1F`, the “Percent Effect” value amounted to 65.68%. The figure for `CN(CCO)C[C@@H]1CN(C(=O)c2c(F)cccc2Cl)C[C@@H]1CO` is -48.12%; for `Cc1cccc(NC(=O)[C@@H]2CCCN2Cc2nc3ccccc3o2)n1` it is -70.67%. The figure for `CCn1cnnc1CNC(=O)NC(C)c1ccc(Cl)s1` (stereo not given) is -29.19%; for `NCc1n[nH]c(-c2cccc(F)c2)n1` it is -72.36%.

For the compound `CO[C@H]1CNC[C@@H]1NC(=O)c1cc(C)nc2c(C)c(C)ccc12`, the “Percent Effect” value is -1.359%.

Regarding `Cl.Clc1cccnc1OC1CCNCC1`, the “Percent Effect” value is 7.245%. Turning to `Cc1cc(CC(C)Nc2nc(-c3cccnc3)nc3c2CNC3)[nH]n1` (stereo not given), the “Percent Effect” value is listed as -0.4892%. The figure for `Cc1nc(C(=O)N2CC[C@@]3(C[C@H](NS(C)(=O)=O)CCO3)C2)cs1` is -13.09%; for `Cc1[nH]ncc1C(C)NCc1ccc(F)cc1` (stereo not given) it is -52.77%; for `COc1coc(C(=O)Nc2nc(-c3ccncc3)cs2)cc1=O` it is -115.6%. Under `CC(O)CN1CCC(CNCc2cccc(OC(C)C)c2)CC1` (stereo not given) stands 61.47%. Consider `CC(=O)N1CCN(CCNS(=O)(=O)c2cccc(F)c2)CC1`, for which the “Percent Effect” value is -79.38%. Take `COc1cccc(OCC2CCCN(Cc3ccncc3)C2)c1` (stereo not given): the “Percent Effect” value is recorded as -55.12%.

Regarding `Cc1cccc(N2CCN(C(=O)CNCCn3cc(C)cn3)CC2)c1`, the “Percent Effect” value was -74.29%. The figure for `Cn1c(CN2CCOCC2)cc(=O)c(O)c1CN1CCCCC1` is -218.7%; for `Cc1cccc(C2(NC(=O)CCN3C(=O)CCC3=O)CCCC2)c1` it is -32.71%; for `CN(C)CCNC(=O)c1ccn(-c2ccc3ccccn23)n1.O=C(O)C(F)(F)F` it is 83.48%. The figure for `COC(=O)CN1CCN(c2nc3c(s2)c(C)nn3C)C(C)C1=O` (stereo not given) is -95.69%; for `CN1C[C@H]2N(c3ncccn3)CCC[C@@]2(C(=O)NCC2CC2)C1.O=C(O)C(F)(F)F` it is -55.87%. Under `Cc1ccc(N2CCc3ncnc(N(C)C)c3CC2)nn1` stands -119.5%; under `COc1ccc2[nH]cc(-c3ccnc(N4CCC(C)CC4)n3)c2c1`, -185.2%.

In the case of `Cc1cnc(N2CCC3(CC2)CN(Cc2cccs2)CCO3)nc1.O=C(O)C(F)(F)F.O=C(O)C(F)(F)F`, the “Percent Effect” value is -40.39%. Under `O=C(CO)N1CCC(F)(F)C2(CCN(c3ccccc3)C2)C1.O=C(O)C(F)(F)F` (stereo not given) stands -34.49%; under `O=C(NCCN1CCCCC1)c1nc(-c2cccc3[nH]ccc23)no1`, 15.88%. With `O=C(O)C(F)(F)F.c1cnc(N2C[C@H]3CCN(CC4CC4)C[C@H]3C2)cn1`, the “Percent Effect” value is 16.16%. The figure for `N#Cc1c(SCCN2CCOCC2)sc2c(O)cc(O)nc12` is 20.53%; for `CN1CCCC1CNC(=O)CCCOCc1ccccc1` (stereo not given) it is -50.92%; for `CNC(=O)COC(=O)c1ccn(-c2ccc(Cl)c(Cl)c2)n1` it is -33.36%. The figure for `C[C@H]1C[C@@H]2CCN(C(=O)c3cnccn3)C[C@H]2O1` is -123.8%; for `Cc1cccc(CN2CC3(CCN(S(=O)(=O)C4CC4)CC3)OCC2=O)n1.O=C(O)C(F)(F)F` it is -75.59%; for `CN1CCC(N(C)C[C@H]2CC[C@@H](Cc3ccc4occc4c3)O2)CC1` it is 85.36%. The figure for `NC1CCCCN(Cc2cc(C3CCCCC3)no2)C1` (stereo not given) is 62.41%; for `Cn1cc(N2CCC3(CCCN(Cc4ccoc4)C3)C2=O)cn1` (stereo not given) it is -100.7%; for `Cc1occc1C(=O)N1CCOCC2(CCN(C3CCOCC3)C2)C1.O=C(O)C(F)(F)F` (stereo not given) it is -32.59%. Consider `O=C(NCCOc1ccc(Cl)cn1)Nc1nccs1`, for which the “Percent Effect” value is reported as -1.653%. The figure for `CCc1nccn1CCNC1CCN(c2nc3ccc(Cl)cc3s2)CC1` is 85.53%. The figure for `Fc1ccc(CC2CCN(Cc3cscn3)CC2)cc1` is 50.2%; for `CC1CCCN(Cc2ccc(CNC(=O)NCc3ccon3)cc2)C1` (stereo not given) it is -178.1%. The figure for `O=S(=O)(NCC1CCOC1)N1CCc2ccccc2C1` (stereo not given) is -79.01%; for `c1cc(-c2cn3nccc3nc2C2CCCCC2)nc(N2CCCC2)n1` it is -1.044%; for `Cc1nc(C)c2c(n1)CCN(Cc1nccn1C)CC2.O=C(O)C(F)(F)F` it is -117.5%. For `CCCNC(=O)NC(=O)CNC(C)(C)c1ccc2c(c1)OCO2`, the “Percent Effect” value is listed as -45.43%. Regarding `CC(=O)Nc1c(C)noc1/C=C\c1ccc(S(=O)(=O)N2CCCC2)cc1`, the “Percent Effect” value came out at 10.91%. Under `CCOCC1CCN(C(=O)Nc2ccc3c(c2)CCCN3C)C1` (stereo not given) stands 57.13%; under `NC(=O)C1CCN(C(=O)c2ccc(Sc3ccccn3)cc2)CC1`, -20.82%. Under `Cn1cc(CN2CCCC(CCc3c(F)cccc3F)C2)cn1` (stereo not given) stands 78.37%. The figure for `CN(C)CCN1CC2(CCCN(c3ncc(Cl)cc3F)C2)CCC1=O` (stereo not given) is 82.66%. Regarding `Cc1cc(C(C)(O)CNC(=O)CCOCC(C)C)c(C)o1` (stereo not given), the “Percent Effect” value is reported as -34.27%. `COc1c(CNC2CCc3cc(F)ccc32)c(C)nn1C.Cl` (stereo not given): the “Percent Effect” value was 26.33%.

`c1cnn(CC2CN(Cc3nc(-c4ccoc4)no3)CCO2)c1` (stereo not given): the “Percent Effect” value is listed as -25.36%. Under `COc1ccc(CCN2CCCC(CN(C)Cc3ccc(C)o3)C2)cc1` (stereo not given) stands -48.89%; under `CCn1nccc1C(=O)NC(Cn1cccn1)C(C)(C)C` (stereo not given), -34.87%; under `Cc1nc(CN2CCC3(C2)CN(Cc2ccco2)C3)cs1`, 1.617%.

For the compound `CC(C)CN1CCC(NCCNc2cccnc2)CC1`, the “Percent Effect” value is 78.75%. `Cc1ccc(CNCc2c[nH]nc2C(C)(C)C)c(OC2CCOC2)c1` (stereo not given): the “Percent Effect” value turned out to be 54.5%. As for `O=C(Cc1ccc2c(c1)OCCO2)NC1CCCC1`, the “Percent Effect” value was -102.8%. Regarding `Cn1cc(CN2CCC3(CCCCN3S(C)(=O)=O)CC2)cn1`, the “Percent Effect” value was -156.9%. With `CC[C@H](C)[C@H](N)C(=O)Nc1nc(-c2cnc(N3CCOCC3)nc2)cs1`, the “Percent Effect” value is -43.38%. As for `CCCc1nc2c(c(C)c(C)n2CCN(C)C)c(N)c1CC`, the “Percent Effect” value amounted to 89.53%. Take `CCc1nc(C2CCCN2Cc2cnc(C)cn2)no1` (stereo not given): the “Percent Effect” value is given as -15.63%. The figure for `O=C(Cc1c[nH]c2ncccc12)NCC(O)c1ccsc1` (stereo not given) is -112.4%. As for `O=C(Cn1ccc2ccc(F)cc21)NC[C@@H]1CCCN2CCCC[C@H]12`, the “Percent Effect” value was 36.3%. The figure for `Cc1cccc(OC(C)C(=O)NCC2(N(C)C)CCCC2)c1` (stereo not given) is 80.49%; for `CCc1cccc(N2CCC(NC(=O)c3ccoc3C)CC2)c1` it is -20.41%; for `CCN(CC)Cc1nnc2sc(-c3cc(C(C)C)[nH]n3)nn12` it is -70.51%. Under `O=C1NCCCCC1Sc1ccc(F)cc1F` (stereo not given) stands -40.24%; under `Cn1cc(CN2C[C@@H]3CCC[C@@H](OCc4cccnc4)[C@@H]3C2)cn1`, -83.15%; under `CCOC(=O)N1CCN(c2nc(CCN)nc3sc(C)c(C)c23)CC1`, 65.93%. Under `Cc1cccc(-n2cc(CNc3ncnc4c3CCNCC4)cn2)c1` stands 12.81%; under `CN(C(=O)Nc1cccnc1)C1CCN(c2ccc(Cl)cc2)CC1`, 4.443%; under `COc1cccc(CN(C)Cc2ccccc2C#N)c1OC`, -10.45%. Consider `O=C(C1CCOC1)N1C[C@H]2CN(Cc3cccnc3)C(=O)[C@H]2C1.O=C(O)C(F)(F)F` (stereo not given in full), for which the “Percent Effect” value is recorded as -57.45%. The figure for `CCCC1SCCN1C(=O)c1ccc(-n2ncc(C#N)c2N)cc1` (stereo not given) is -3.634%. The figure for `CC(C)c1nc(CN2CCOC(CNc3cccnn3)C2)cs1` (stereo not given) is -68.41%.

As to `Nc1nc2c(c(N3CCCC(CN4CCCC4=O)C3)n1)CCNCC2` (stereo not given), the “Percent Effect” value was -109.9%. Under `c1cc(CNCC2CNc3ccnn3C2)cc(Cn2cccn2)c1` (stereo not given) stands -27.88%; under `COc1ccccc1CN1CCCC(n2cccn2)C1` (stereo not given), 31.44%; under `CNC(=O)Cc1noc(Cc2cccc(Cl)c2)n1`, -69.96%. The figure for `COc1ccc(Nc2c[nH]c(=O)[nH]c2=O)cc1` is -70.96%; for `CCc1ccc(S(=O)(=O)N2Cc3c(CN(C)C)nn(C)c3C2)cc1.O=C(O)C(F)(F)F` it is 62.16%. The figure for `O=S(=O)(Cc1c(F)cccc1Cl)NCCCN1CCCCCC1` is 47.99%; for `CS(=O)(=O)N1C[C@H]2CN(CC3CC3)C(=O)[C@H]2C1` it is -17.38%. As for `Cc1cc(CN(C)c2nc(-c3ccccn3)nc3c2CCNCC3)n[nH]1`, the “Percent Effect” value was 68.42%. Take `NC(c1ccccc1)c1ccc(OC(F)F)cc1` (stereo not given): the “Percent Effect” value is 9.975%.

Turning to `COc1ccccc1C1(CNc2nnc(C)c(C)c2C#N)CCCC1`, the “Percent Effect” value is listed as 56.81%. Turning to `CNCC[C@H]1CC(C)(C)Oc2ccc(OC)cc21`, the “Percent Effect” value was found to be 72.51%.

Consider `Cl.Cl.OC(CN1CCN(Cc2cc(F)ccc2F)CC1)C1CC1` (stereo not given), for which the “Percent Effect” value was 0.4009%.

Take `Cc1ccc(CNCc2nccn2C)c(OCC2CC2)c1`: the “Percent Effect” value is -19.72%. Turning to `Cn1cnnc1CC1CCN(Cc2nn(C)c3cccc(Cl)c23)CC1`, the “Percent Effect” value was -15.19%. The figure for `Cc1c(CN(C)c2cc(C3CCCNC3)ncn2)[nH]c2ccccc12` (stereo not given) is 11.41%; for `CCc1cnc(C)nc1N1CCC(Cc2cccc(C(=O)O)c2)C1` (stereo not given) it is -30.8%. Turning to `N#CCCNC(=O)c1ccn(-c2ccc3ccccn23)n1`, the “Percent Effect” value is -51.94%. The figure for `CC(CNS(=O)(=O)CCCC#N)c1ccsc1` (stereo not given) is -35.87%.
